# According to PubChem BioAssay AID686979 (National Center for Advancing Translational Sciences (NCATS), 2013):
# The whole screen tested about 420,000 compounds, of which about 50,000 (12%) were called active. Not shown: some 26% with an inconclusive outcome. This excerpt belongs to a sample that is enriched for actives. A number with no mark means an inactive call. The call rests on the fitted dose curve; in most records, active means well fitted inhibition curve with a large enough effect; inconclusive means small, poorly fitted or top-dose-only effect; inactive means flat fitted curve, though single readings scatter.
# Assay: qHTS for Inhibitors of human tyrosyl-DNA phosphodiesterase 1 (TDP1): qHTS in cells in presence of CPT; further: nearly all actives have a fitted effect of over 55% in size
# Conditions: chicken DT40 Tdp1-/-;hTDP1 cells + 20 nM CPT, ATP luminescence, 48 h; series mostly up to 46.2 µM; activity change, negative = growth inhibition: at the top concentration
# Method in brief: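 Chicken DT40 Tdp1-/- cells stably complemented with human TDP1 were seeded at 400 cells/well in medium containing 20 nM camptothecin, exposed to pin-transferred compounds, and grown at 37 °C for at least 48 hr. Viability was read as ATP luminescence.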
# On the % scale 0 is the no-effect control and ±100 the full control effect; potency means the concentration at half of the fitted maximal effect.
SMILES,"activity change, negative = growth inhibition [%]",Potency
Cc1cccc(NC(=O)CN2CCN(CC(=O)NCC3(N4CCCCC4)CCCCC3)CC2)c1C,-16.1,–
CCNS(=O)(=O)c1ccc(CCC(=O)N2CCN(c3ccc(OC)cc3)CC2)cc1,-1.27,–
O=C(O)c1cccc(NC(=S)N/N=C/c2c[nH]c3ccccc23)c1,10.2,–
CCOc1ccc(-n2cnnn2)cc1S(=O)(=O)N1CCC(C)CC1C (stereo not drawn),-5.89,–
c1ccc(-c2nc(NCc3ccco3)c3ccccc3n2)cc1,–,16.4 µM (active)
COC(=O)c1sc(N)c(C(=O)OC)c1COC(=O)CNS(=O)(=O)c1ccc(C)cc1,-21.8,–
Cc1cccc(OCc2nnc(SCC(=O)N3CCN(C(=O)c4ccco4)CC3)n2C)c1C,-0.881,–
COc1ccc(C(=O)NCCn2nc(C)cc2C)cc1OC1CCN(C(C)=O)CC1,-1.37,–
COc1cc(NS(=O)(=O)c2ccc(N=Cc3c(C)[nH]n(-c4ccccc4)c3=O)cc2)nc(OC)n1,-16.6,–
O=C(Nc1ccc2c(c1)nc1n2CCCCC1)c1cc(S(=O)(=O)N2CCOCC2)ccc1Cl,–,11.6 µM (active)
Cc1cc(=O)[nH]c(N/N=C/c2ccc3c(c2)OCCO3)n1,-4.75,–
CN1CCC(N(C)S(=O)(=O)c2ccc(NC(=O)c3cccc(C#N)c3)cc2)CC1,-9.95,–
CCOc1ccc(S(=O)(=O)NCCC(=O)N2CCCCCCC2)cc1,-23.7,–
Cc1cccc(NC(=O)Cn2cc(C(=O)c3ccco3)c3ccccc32)c1,–,18.4 µM (active)
O=c1c2cc([N+](=O)[O-])ccc2nc2n1CCC2,5.4,–
COc1cc(OC)c(NC(=O)c2cnc(N3CCCC3)nc2C)cc1Cl,-13.5,–
O=C(c1cccs1)n1nc(NCc2ccccc2)nc1NCc1ccccc1,-2.83,–
CCOc1c(CNCc2ccc(C(=O)O)cc2)cccc1OC,12.2,–
COc1ccc(-c2onc(C)c2C)cc1S(=O)(=O)NCC1CCN(Cc2cccc(F)c2)CC1,–,20.6 µM (active)
O=C(NC1CCCCC1)c1ccc(CNc2c(N3CCOCC3)c(=O)c2=O)cc1,2.06,–
CCc1ccccc1NC(=O)c1cnn(-c2ccc(F)cc2)c1C1CCNCC1,3.96,–
COc1ccc(C(F)(F)F)cc1N/C=C\c1nnnn1-c1ccc(C)cc1,-1.88,–
CC1CCCCC1NC(=O)c1cc(=O)[nH]c2ccccc12 (stereo not drawn),-10.8,–
c1ccc(CCn2nnnc2CN2CCN(C3CCCC3)CC2)cc1,-0.628,–
COc1ccc(CCNS(=O)(=O)c2cc3c(cc2C)NC(=O)CO3)cc1OC,1.71,–

SMILES,"activity change, negative = growth inhibition [%]",Potency
CS/C(=C\[N+](=O)[O-])Nc1ccc(C)cc1,2.33,–
O=C(NCC(=O)N1CCC2(CC1)NCCc1[nH]cnc12)c1ccc(Br)cc1,-15.1,–
COc1ccc2[nH]c(=S)cc(C)c2c1,-20.6,–
Cc1ccc(/C=N/NC(=O)CN2CCN(Cc3ccccc3)CC2)s1,11.8,–
CN(CCC1CCOCC1)C(=O)CC1C(=O)NCCN1Cc1cccc(F)c1 (stereo not drawn),-1.92,–
Cc1cc(C)cc(NS(=O)(=O)c2ccc(Oc3ncc(C(F)(F)F)cc3Cl)cc2)c1,–,23.1 µM (active)
COc1ccc(Nc2nc(=O)[nH]nc2C)cc1,-17.5,–
CC(C)(C(=O)N1CCC1(C)C(=O)NS(=O)(=O)c1ccc(Br)cc1)c1ccccc1 (stereo not drawn),-32.2,–
CC1CCCN(C(=O)Cn2c(=O)oc3cc(S(=O)(=O)N4CCCCC4C)ccc32)C1 (stereo not drawn),-5.01,–
CC(C)Cc1nnc(NC(=O)CN2C(=O)NC3(CCCCC3)C2=O)s1,-7.33,–
Cc1cc(S(=O)(=O)NC2CCCC2)ccc1-n1cnnn1,-15.2,–
Fc1ccc(Nc2nnns2)cc1,-18.8,–
O=C(CN1CCOCC1)N/N=C/c1ccc(-c2ccc(Br)cc2)o1,15.3,–
COc1ccc(-c2nc3nc(C)cc(C)n3c2Nc2c(C)cccc2C)cc1,–,16.4 µM (active)
CCCC(=O)Nc1ccc2c(c1)nc(CCNC(=O)c1ccco1)n2C,-5.86,–
O=C(Nc1ccc2c(c1)OCO2)c1ccc(N2C(=O)c3ccccc3C2=O)cc1,-4.6,–
COc1cccc(-c2nc3cc(C)ccc3o2)c1,-20.2,–
CCOc1c2ccc(C(=O)NC3CCCc4ccccc43)cc2nn1CC (stereo not drawn),-23.4,–
CCn1c(SCc2ccccc2)nc2c(c1=O)SCC2,-21.4,–
CCS(=O)(=O)C1=NSC2=NC(=O)/C(=C\c3ccc(OS(=O)(=O)c4ccccc4)cc3)C(=N)N21,-10.9,–
O=C(O)c1ccccc1/C=N/Nc1ccc(S(=O)(=O)Nc2ccc(Cl)cc2)cc1[N+](=O)[O-],-4.1,–
COc1ccc(COC(=O)NC(C(=O)O)c2ccccc2)cc1 (stereo not drawn),-17,–
COc1ccc(Nc2ncc(F)c(N3CCOCC3)n2)cc1,–,20.6 µM (active)
CCOc1cccc(/C=C/c2ccc3ccccc3n2)c1OC(C)=O,–,18.4 µM (active)
c1ccc(Nc2nc(N3CCOCC3)c3ccccc3n2)cc1,–,20.6 µM (active)

SMILES,"activity change, negative = growth inhibition [%]",Potency
CC(C)CCNC(=O)CSc1nc2ccccc2nc1Cc1ccc(Cl)cc1,0.489,–
COCCNc1ncnc2ccc(-c3cccnc3)cc12,–,14.6 µM (active)
COc1ccc(NC(=O)Cn2c(=O)cc(C)c3c(C)nn(-c4cccc(Cl)c4C)c32)cc1OC,-8.29,–
O=C(O)C1=C(C(=O)O)C2CCC1C2,0.326,–
COc1ccc2[nH]c(=O)c(CNc3ccc(C)c(C)c3)cc2c1,–,4.11 µM (active)
O=NN(CCCl)C(=O)NCCc1cccc[n+]1[O-],-1.12,–
CCOC(=O)C(C)n1cnc2scc(-c3ccc(C)c(C)c3)c2c1=O (stereo not drawn),-0.242,–
CCOc1ccc(C2C3=C(CCCC3=O)N(CC(=O)O)C3=C2C(=O)CCC3)cc1,2.38,–
COc1ccc(S(=O)(=O)Nc2ccc3cn[nH]c3c2)cc1[N+](=O)[O-],-29,–
Cc1cccc(C(=O)N2CCN(S(=O)(=O)N3CCCCC3)CC2)c1,-15.7,–
O=S(=O)(c1ccc(Cl)s1)N1CCC2(CC1)OCCO2,7.46,–
CCCn1c(NCc2ccc(N(CC)CC)cc2)nc2ccccc21,–,25.9 µM (active)
C/C(=N\NC(=O)c1nc(C)cc(C)n1)c1ccccc1,10.9,–
CCOc1ccc(S(=O)(=O)NCCC(=O)NCC(C)(C)N2CCOCC2)cc1,5.12,–
CCOC(=O)c1ccc(NC(=O)c2csc3c2CCCCC3)cc1,–,25.9 µM (active)
CCOC(=O)c1c(C)[nH]c(CCC(=O)NCCCN2CCN(c3cc(C)ccc3C)CC2)c1C,–,4.61 µM (active)
CC(Cc1cccs1)N(Cc1ccc(Cl)cc1)C(=O)c1ccncc1 (stereo not drawn),-18.9,–
CCOC(=O)C1(Cc2cccc(OC)c2)CCCN(C(=O)CCSC)C1 (stereo not drawn),-3.48,–
Cc1noc(C)c1S(=O)(=O)N(CC(=O)Nc1ccc2c(c1)OCCO2)c1ccc(C(C)C)cc1,–,20.6 µM (active)
CCCn1c(=S)[nH]c2ccc(C(F)(F)F)cc21,4.89,–
Clc1ccc(-c2ncc3ccccn23)c(Cl)c1,24,–
Nn1c(Cc2cccc3ccccc23)nnc1SCC(=O)N1CC(=O)Nc2ccccc21,-6.43,–
COc1ccccc1NC1=NC(c2ccc(Cl)cc2)N=C(N)N1 (stereo not drawn),–,5.17 µM (active)
COc1ccc(C(=O)OC(C)C(=O)NC2CCCC2)cc1S(=O)(=O)N1CCOCC1 (stereo not drawn),-15.1,–
CCc1nn(CC(=O)N2CCN(CC)CC2)c(=O)c2cccn12,-3.09,–

SMILES,"activity change, negative = growth inhibition [%]",Potency
CC1CCN(C(=O)COC(=O)c2cc(=O)[nH]c3ccccc23)CC1,-12.6,–
COc1cc(-c2n[nH]c(=S)n2Cc2ccccc2)cc(OC)c1OC,0.202,–
COc1ccccc1CN1CCNC(=O)C1CC(=O)N(C)CC1CCOCC1 (stereo not drawn),-8.06,–
O=C(Nc1ccccc1)Nc1ccc(C(F)(F)F)cn1,-14.5,–
O=S(=O)(c1ccc2nc(NCc3ccccc3Cl)ccc2c1)N1CCCCC1,–,10.3 µM (active)
O=C(C(=O)N1CCc2ccccc2C1)c1c[nH]c2ccccc12,-0.41,–
CCN(CC(=O)Nc1c(F)cccc1F)C(=O)c1cnc(C)cn1,1.54,–
COCCNC(=O)c1ccc(Cn2c(SCC(=O)NCC3CCCO3)nc3ccc(Br)cc3c2=O)cc1 (stereo not drawn),-4.66,–
Cc1ccc(NC(=S)N2CCCC(c3ccccc3)=N2)cc1,-0.285,–
COC(=O)Cc1ccc(NC(=S)NCc2ccccc2)cc1,-1.18,–
CN1C(=O)c2ccc(C(=O)Nc3ccc(Br)cn3)cc2C1=O,-2.38,–
CC(OC(=O)c1cc2ccccc2o1)C(=O)Nc1ccc(N2CCOCC2)cc1 (stereo not drawn),-2.49,–
Cn1cc(CCC(=O)N2CCCC(C(=O)c3ccc(C(C)(C)C)cc3)C2)cn1 (stereo not drawn),–,25.9 µM (active)
O=C(CCC(=O)n1ncc2ccccc21)NCc1ccccc1Cl,-1.16,–
Cc1cccc(CN2CCC(n3nccc3NC(=O)c3ccccc3C)CC2)n1,-19.4,–
COc1cc(OC)c(C2=NOC(C(=O)Nc3c(C)n(C)n(-c4ccccc4)c3=O)C2)cc1Cl (stereo not drawn),-4.68,–
CCOC(=O)/C(C#N)=C/c1cn(CCC(=O)O)nc1-c1ccc(Br)cc1,-3.43,–
Cc1ccc2nnn(Cc3cccc(C(C)(C)C)c3O)c2c1,–,20.6 µM (active)
Cc1ccc(CNC(=O)Cn2c(=O)ccc3cc(S(=O)(=O)N4CCCC4)ccc32)cc1,-22.5,–
COc1cccc(NC(=O)NCCN2CCCCC2)c1,-17.9,–
COc1cc(C(=O)N2CCN(S(=O)(=O)c3ccc(C(C)C)cc3)CC2)ccc1OCC(=O)N1CCOCC1,-1.46,–
CC(C)[C@H](NC(=O)N1CCn2c1nc1ccccc12)C(=O)NC1CC1,3.89,–
COc1ccccc1/C=N/N1CCN(Cc2ccccc2Cl)CC1,11.4,–
